Assay results: PubChem BioAssay AID651571 (The Scripps Research Institute Molecular Screening Center, 2012)
The campaign covered roughly 1,500 compounds. About 1,300 (87%) were called active. The set was probably picked from earlier hits. Only a sample is shown. Unmarked numbers belong to inactive results. Rule as the data show it: active = inhibition above about 9%; inactive = the rest.

Assay: binders of anti-gp120 antibody PG9, confirmation, biochemical, TR-FRET (AID 651571)
Conditions: TR-FRET PG9 antibody binding, at 6.7 µM, stronger effect = higher value

SMILES | inhibition
N#Cc1c(-c2cccs2)nc(SCC(=O)c2ccc(Br)cc2)[nH]c1=O | 29.8% (active)
Cc1nc2nc(SCC(=O)c3ccccc3)[nH]c2cc1Br | 28.4% (active)
O=C(O)CCCCCNc1ncnc2ccc(Br)cc12 | 28.1% (active)
Cc1nc2cc(NC(=O)CSc3nc4c(C)cccc4cc3C#N)ccc2s1 | 46.4% (active)
O=C(NCc1ccc(Cl)cc1)c1cc2c(nc3sccn32)s1 | 17.8% (active)
O=C(O)CCC(=O)Nc1nc2ccc([N+](=O)[O-])cc2s1 | 5.06%
CCn1c(SCC(=O)Nc2cccc(F)c2)nnc1-c1cc2cc(Br)ccc2o1 | 40.1% (active)
COc1ccc(-c2csc(NC(=O)c3ccc(N4C(=O)CCC4=O)cc3)n2)cc1OC | 15.2% (active)
Cc1nc(-c2ccccc2)sc1-c1nc(-c2ccccc2)ncc1S(=O)(=O)c1ccccc1 | 8.54%
CCc1ccc(NC(=O)CSc2nnc(-c3cnccn3)n2Cc2ccco2)cc1 | 22.4% (active)
CCOc1ccc2cc(C#N)c(SCC(=O)OC)nc2c1 | 48.4% (active)
CC(C)OCCCNC(=O)c1cc(Sc2ccc(F)cc2)nc2ccccc12 | 25.9% (active)
N#Cc1c(N)nc2c3c(sc(=N)c2c1N)NC(=O)CC3c1ccccc1Cl (stereo not drawn) | 24.9% (active)
C=CCn1c(=NC(=O)c2cccs2)sc2cc(NC(C)=O)ccc21 | 9.74% (active)
CC1(C)Cc2ccccc2-c2[nH]c(=S)[nH]c(=O)c21 | 9.89% (active)
CCCOc1ccc(C2C(C(=O)c3ccc(C)o3)=C(O)C(=O)N2CCCn2ccnc2)cc1 (stereo not drawn) | 53% (active)
O=C(N=C1SC2CS(=O)(=O)CC2N1Cc1ccccc1)c1ccccc1 (stereo not drawn) | 34.1% (active)
CCOc1cc2ccccc2cc1C(=O)Nc1ccccn1 | 12.1% (active)
CCOC(=O)c1c(C)[nH]c(C(=O)OCC(=O)c2ccc(OC)cc2OC)c1C | 45.1% (active)
COc1cccc(-n2c(SCC(=O)c3c[nH]c4ccccc34)nc3ccccc3c2=O)c1 | 27% (active)
COc1cccc(-c2ccc(C#N)c(SCC(=O)NCCc3ccc(Cl)cc3)n2)c1 | 7.22%

SMILES | inhibition
COc1ccc(CC(=O)Nc2ccc(-c3nnc(-c4ccccc4)o3)cc2)cc1 | 18.3% (active)
O=C(Nc1c(Br)cc2c(c1Br)Cc1cc([N+](=O)[O-])ccc1-2)C(Cl)Cl | 51.1% (active)
Fc1cc(F)c2nc(Nc3nc4c(F)cccc4s3)sc2c1 | 9.6% (active)
Cc1cc(Br)ccc1NC(=O)c1sc2ncn(CC(=O)N3CCN(c4ccccn4)CC3)c(=O)c2c1C | 5.44%
CCCc1nc(SCC(=O)Nc2ccc(S(=O)(=O)N(C)C)cc2)c2ccccc2n1 | 34.5% (active)
O=C(C1=C(O)C(=O)N(Cc2ccccc2)C1c1ccco1)c1ccco1 (stereo not drawn) | 31.8% (active)
N#Cc1ccccc1NC(=O)c1cccc(COc2ccc(Cl)cc2Cl)c1 | 15.1% (active)
COCCNC(=O)c1cc2c(Br)ccc(Br)c2nc1N | 16.4% (active)
COc1cccc(NS(=O)(=O)c2ccc3[nH]cc(C(=O)NCCCOC(C)C)c(=O)c3c2)c1 | 18.6% (active)
Cc1cc2c(cc1C)N1C(=O)c3cc4ccccc4cc3NC(=O)C1C(=O)N2 (stereo not drawn) | 12.3% (active)
CC(=O)c1sc(NC(=O)CCCOc2ccccc2C)nc1C | 18.4% (active)
O=C1COc2ccc(C(=O)COC(=O)c3ccccc3Cl)cc2N1 | 24.8% (active)
Cc1ccc(-c2cc(C(=O)NCc3cn(C)nc3C)c3cc(Br)ccc3n2)cc1 | 18.5% (active)
O=C(Oc1ccccc1)Oc1ccc2c(c1)oc(=O)c1ccccc12 | 46.9% (active)
COC(=O)c1ccc(NC(=S)Nc2cccc(C)n2)cc1 | 11% (active)
COC(=O)C1=C(C)N(Cc2ccccc2C(F)(F)F)C(=NCc2ccc(OC)cc2)NC1c1cccc(C(F)(F)F)c1 (stereo not drawn) | 6.91%
CCOc1ccc(C(=O)COC(=O)c2ccc(-n3cnnn3)cc2)cc1 | 27.8% (active)
COc1ccc(Cl)cc1NC(=O)Cn1nc(-c2ccc(C)cc2)n(C)c1=S | 12.2% (active)
O=C(Nc1nnc(-c2ccccc2F)s1)c1ccccc1F | 38.5% (active)
Cc1ccc(-n2ncc3c(=O)n(-c4ccc(C)c(C)c4)c(-c4ccco4)nc32)cc1 | 8.17%
C=CCn1c(=NC(=O)c2ccc(S(=O)(=O)N3CCCC3)cc2)sc2cc(NC(C)=O)ccc21 | 29.4% (active)

SMILES | inhibition
Cc1c(-c2ccccc2)nc(N)c(C#N)c1-c1cccs1 | 18.6% (active)
CCOc1cccc(NC(=O)Cn2nc(-c3ccc4c(c3)OCCO4)ccc2=O)c1 | 14.5% (active)
O=C1C(=O)N(CCN2CCOCC2)C(c2cccc(Cl)c2)/C1=C(/O)c1ccc2c(c1)OCO2 (stereo not drawn) | 26.7% (active)
CCn1nnc2cc(C(=O)Nc3ccc(C(=O)OC(C)C)cc3)ccc21 | 25.6% (active)
Cc1ccc(-n2c(SCC(=O)NCCC3=CCCCC3)nc3n[nH]c(C)c3c2=N)cc1Cl | 22.1% (active)
O=C(Nc1cccc(S(=O)(=O)Nc2ccc(Cl)cc2)c1)c1ccc2c(c1)OCCO2 | 23.1% (active)
Cc1cc(C)cc(NC(=O)C2CCCN(S(=O)(=O)c3ccc4[nH]c(=O)ccc4c3)C2)c1 (stereo not drawn) | 23.8% (active)
CC(=O)c1sc2nc(SCC(=O)N3CCCCC3)[nH]c(=O)c2c1C | 25.6% (active)
Cc1cccc(Nc2nc3c(S(=O)(=O)c4ccccc4)nnn3c3ccccc23)c1C | 41.2% (active)
N#Cc1ccccc1Sc1ccccc1C(=O)OCC(=O)NC1CCCCC1 | 27.3% (active)
CC(=O)c1cc(C#N)c(SCC(=O)Nc2nccs2)nc1C | 27.5% (active)
N#C/C=C1\Sc2ccccc2C(=O)N1CC(=O)N1CCN(S(=O)(=O)c2ccccc2)CC1 | 22.1% (active)
O=C(COC(=O)c1ccc2c(c1)OCCO2)NCc1ccccc1Cl | 29.8% (active)
COc1ccc(-c2c(C)nn3c(N4CCC(C(=O)N5CCCCC5)CC4)cc(C)nc23)cc1OC | 13.9% (active)
S=c1[nH]c2ccccc2c2ccccc12 | 14.6% (active)
CCCCNC(=O)CSc1nc2n[nH]c(C)c2c(=N)n1-c1cccc(Cl)c1C | 38.3% (active)
Cn1c(=S)sc2ccc3ccccc3c21 | 11.9% (active)
COc1ccc(CCNC(=O)CSc2nc(-c3ccc(OC)c(OC)c3)ccc2C#N)cc1 | 26% (active)
C=CCOc1cccc(C2C(C(=O)c3ccc(C)o3)=C(O)C(=O)N2CCCn2ccnc2)c1 (stereo not drawn) | 19.4% (active)
COc1ccc(-n2nnnc2-c2nc3ccccc3s2)cc1 | 30.8% (active)
COCCCNc1nc2c(-c3cccc(C)c3)nnn2c2ccc(Cl)cc12 | 19.2% (active)
